According to PubChem BioAssay AID1159580 (chemical genetic matrix, 2015):
About 2,000 (36%) of roughly 5,500 compounds were called active. Roughly 18% stayed inconclusive and do not appear here. Rule as the data show it: active = normalized growth mostly below about 0.91 (no sharp cut-off); inconclusive = no clear call, values can overlap the other calls; inactive = mostly above about 0.92. The list shows a part of the results.

Experiment: chemical genetic growth profiling, strain panel (AID 1159580);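 also: tested at 20 µM; growth read once vehicle control cultures reached saturation at 30 °C; 1 = growth at the plate median or of vehicle wells; lower values mean less growth of the strain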
Conditions: S. cerevisiae deletion strains, growth OD

Measured: normalized growth

NC(C(=O)O)c1cc(=O)[nH]o1 (centres undefined)
inactive: locus YAL013W, strain DEP1, hits give low values 1.02 | locus YAL040C, strain CLN3, hits give low values 1.01 | locus YCL061C, strain MRC1 (second series), hits give low values 1 | locus YDR150W, strain NUM1, hits give low values 1 | locus YDR363W, strain ESC2, hits give low values 1.04 | locus YER002W, strain NOP16, hits give low values 1.01 | locus YGR229C, strain SMI1, hits give low values 1.04 | locus YMR263W, strain SAP30, hits give low values 1 | locus YMR307W, strain GAS1, hits give low values 1.01 | locus YNL153C, strain GIM3, hits give low values 1.04 | locus YNL175C, strain NOP13, hits give low values 1.02 | locus YNL197C, strain WHI3, hits give low values 0.999 | locus YNL224C, strain SQS1, hits give low values 0.996 | locus YOR083W, strain WHI5 (second series), hits give low values 1.01
